About 930 (72%) of roughly 1,300 compounds were called active.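 The calls were made as follows: active = fitted curve reaches 40% activation signal increase at or below the top valid tested concentration in every replicate test; inconclusive = replicate tests disagree in their calls; inactive = all replicate tests inactive, including effects opposite the expected signal rise.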 So high a share suggests a set chosen from earlier hits. A selection follows. A call without a number means that no potency is given here. Potency and affinity values are given separately.

The nature of the assay: suppression of miR-122 activity, Renilla luciferase sensor – cell-based, Huh7 psiCHECK-miR122, cherry-pick, dose response (AID 652053). Conditions: Huh7 psiCHECK-miR122 Renilla luciferase reporter, 48 h; series mostly up to 35 µM.
In the case of `CCC(C)(C)n1nnnc1C(c1ccc(C)cc1)N1CCC(C)CC1` (stereo unspecified), the outcome was inactive.

In the case of `C[C@H](CO)N1C[C@H](C)[C@H](CN(C)C(=O)Nc2cccc3ccccc23)Oc2ccc(NC(=O)Nc3ccc(C(F)(F)F)cc3)cc2CC1=O`, the result was inactive.

`C[C@@H]1CN([C@@H](C)CO)C(=O)Cc2cc(NC(=O)Nc3ccc(C(F)(F)F)cc3)ccc2O[C@H]1CN(C)C(=O)Nc1cccc2ccccc12`: the compound was called inactive.

Turning to `C[C@@H]1CN([C@H](C)CO)C(=O)Cc2cc(NC(=O)Nc3cccc4ccccc34)ccc2O[C@H]1CN(C)C(=O)Nc1cccc2ccccc12`, the compound was called inactive.

`C[C@H](CO)N1C[C@H](C)[C@H](CN(C)C(=O)Nc2cccc3ccccc23)Oc2ccc(NC(=O)Nc3cccc4ccccc34)cc2CC1=O`: the compound was classed as inactive.

In the case of `C[C@H]1CN([C@@H](C)CO)C(=O)Cc2cc(NC(=O)Nc3ccc(C(F)(F)F)cc3)ccc2O[C@@H]1CN(C)C(=O)Nc1cccc2ccccc12`, the compound was called inactive.

Take `CN(C)S(=O)(=O)c1ccc2c(c1)nc(CCC(=O)NCC1CCCCC1)n2C`: the compound was called inactive.

Take `O=C(COc1ccc2c(c1)C(=O)CC1(CCCCC1)O2)NCc1ccccc1`: the compound was classed as inactive.

As for `CC1(C)N([O-])C(c2cccs2)=C[N+]1=O`, the result was inactive.

In the case of `C[C@H]1CN([C@@H](C)CO)C(=O)Cc2cc(NC(=O)Nc3cccc4ccccc34)ccc2O[C@H]1CN(C)C(=O)NC1CCCCC1`, the compound was classed as inactive.

For `C[C@@H]1CN([C@H](C)CO)S(=O)(=O)c2ccc(C3=CCCCC3)cc2O[C@@H]1CN(C)Cc1ccccc1`, the outcome was inactive.

Turning to `C[C@@H]1CN([C@H](C)CO)S(=O)(=O)c2ccc(-c3ccccc3)cc2O[C@H]1CN(C)C(=O)C1CCCCC1`, the outcome was inactive.

Turning to `COC(=O)C[C@H]1CC[C@@H]2[C@H](COc3ccc(NS(=O)(=O)c4ccc(C)cc4)cc3C(=O)N2C)O1`, the compound was called inactive.

Take `O=C(c1ccccc1F)N1C[C@@H]2[C@H](c3ccccc31)[C@@H](CO)N2C(=O)c1ccc(F)cc1`: the outcome was inactive.

Turning to `O=C(c1ccccc1F)N1C[C@H]2[C@@H](c3ccccc31)[C@H](CO)N2C(=O)c1cccnc1`, the result was inactive.

Take `O=C(c1ccccc1F)N1C[C@H]2[C@@H](c3ccccc31)[C@H](CO)N2C(=O)c1ccc(F)cc1`: the compound was classed as inactive.

Regarding `COc1ccc(N2C(=O)c3cccc4c(N(C)CCO)ccc(c34)C2=O)cc1`, the compound was classed as inactive.

On to `O=C(C[C@H]1CC[C@H]2[C@@H](COC[C@H](O)CN2C(=O)Nc2cccc(F)c2)O1)NCc1ccccc1F`, for which the result was inactive.

As for `C[C@H](CO)N1C[C@H](C)[C@@H](CN(C)Cc2ccc(C(=O)O)cc2)Oc2c(NC(=O)C3CCOCC3)cccc2C1=O`, the compound was called inactive.

For `C[C@H](CO)N1C[C@H](C)[C@@H](CN(C)C(=O)Nc2cccc3ccccc23)Oc2c(NC(=O)C3CCOCC3)cccc2C1=O`, the compound was called inactive.

Regarding `COC(=O)c1ccc(Cl)c(NC(C)=O)c1`, the outcome was inactive.

For the compound `COc1ccccc1CNC(=O)C[C@@H]1CC[C@@H]2[C@@H](COc3ccc(NC(C)=O)cc3C(=O)N2C)O1`, the outcome was inactive.

In the case of `Cc1ccc(NC(=O)[C@@H]2CCCN2S(=O)(=O)c2ccccc2F)cc1S(=O)(=O)N1CCOCC1`, the call was inactive.

For the compound `C[C@@H]1CN([C@H](C)CO)C(=O)Cc2cc(NC(=O)Nc3cccc4ccccc34)ccc2O[C@H]1CN(C)C(=O)NC1CCCCC1`, the result was inactive.

Take `Cc1cccc(OCCCC(=O)Nc2ccc(Cl)c(S(=O)(=O)N3CCOCC3)c2)c1`: the compound was classed as inactive.

For `COC(=O)c1cc(Br)ccc1NC(=O)Nc1ccccc1`, the call was inactive.

As for `COc1ccc2c(c1)C(C)=CC(C)(C)N2S(=O)(=O)c1ccc(Br)cc1`, the result was inactive.

Turning to `C[C@H](CO)N1C[C@H](C)[C@H](CN(C)S(=O)(=O)c2ccc(Cl)cc2)Oc2ccc(N(C)C)cc2CC1=O`, the result was inactive.

In the case of `C[C@H](CO)N1C[C@H](C)[C@H](CN(C)S(C)(=O)=O)Oc2ccc(N(C)C)cc2CC1=O`, the call was inactive.

On to `C[C@H](CO)N1C[C@H](C)[C@H](CN(C)CC2CC2)Oc2ccc(N(C)C)cc2CC1=O`, for which the compound was classed as inactive.

Regarding `CC(C)NC(=O)N(C)C[C@@H]1Oc2ccc(N(C)C)cc2CC(=O)N([C@H](C)CO)C[C@@H]1C`, the result was inactive.

Consider `CCCOC(=O)c1[nH]c2c(c1C)C(=O)CC(c1cccs1)C2` (stereo unspecified), for which the call was inactive.

Take `CCn1c(SCC(=O)Nc2ccc(N3CCOCC3)cc2)nnc1-c1ccc(OC)cc1`: the result was inactive.

With `CC(C)N1C(=O)CC(Nc2ccc(N3CCOCC3)cc2)C1=O` (stereo unspecified), the compound was classed as inactive.

As for `Clc1ccc(CNc2nc(N3CCOCC3)nc(N3CCOCC3)n2)cc1`, the outcome was inactive.

As to `COCC(=O)Nc1ccc2c(c1)C(=O)N(C)[C@H]1CC[C@@H](CC(=O)O)O[C@H]1CO2`, the call was inactive.

For `COCCNC(=O)C[C@@H]1CC[C@H]2[C@@H](COc3ccc(NC(C)=O)cc3C(=O)N2C)O1`, the compound was called inactive.

With `COc1ccccc1CNC(=O)C[C@H]1CC[C@H]2[C@H](COc3ccc(NC(=O)Nc4ccc(F)c(F)c4)cc3C(=O)N2C)O1`, the call was inactive.

On to `CCCNC(=O)C[C@@H]1CC[C@@H]2[C@H](COc3ccc(NC(=O)Nc4c(C)noc4C)cc3C(=O)N2C)O1`, for which the result was inactive.

As to `CC(C)C(=O)Nc1ccc2c(c1)C(=O)N(C)[C@H]1CC[C@@H](CC(=O)NCC3CC3)O[C@@H]1CO2`, the call was inactive.

With `COc1ccccc1CNC(=O)C[C@@H]1CC[C@H]2[C@H](COc3ccc(NC(=O)Nc4ccc(F)c(F)c4)cc3C(=O)N2C)O1`, the outcome was inactive.

As for `COc1ccccc1CNC(=O)C[C@@H]1CC[C@H]2[C@@H](COc3ccc(NC(=O)Nc4ccc(F)c(F)c4)cc3C(=O)N2C)O1`, the compound was classed as inactive.

Turning to `Cc1ccc2c(C)nc(Nc3nc(CSc4nc5ccccc5[nH]4)cc(=O)[nH]3)nc2c1`, the compound was called inactive.

With `Cc1nc(Nc2nc(CSc3nc4ccccc4[nH]3)cc(=O)[nH]2)nc2ccccc12`, the call was inactive.

For `NC(=O)c1ccc(-n2nnnc2SCC(=O)c2ccc(O)c(O)c2)cc1`, the compound was classed as inactive.

For the compound `Cc1ccc(-n2nnnc2SCC(=O)N2c3ccccc3NC(=O)C2(C)C)cc1`, the compound was called inactive.

Regarding `O=C(C[C@H]1CC[C@@H]2[C@H](COC[C@H](O)CN2C(=O)C2CCCC2)O1)NCc1ccncc1`, the compound was classed as inactive.

Take `N#Cc1cnn2c1nc(N1CCCCC1)c1ccccc12`: the compound was classed as inactive.

With `CCCCn1c(SCC(=O)Nc2nnc(CC)s2)nc2c1c(=O)n(C)c(=O)n2C`, the compound was called inactive.

On to `CC(C)Cc1nnc(NC(=O)Cc2ccccc2[N+](=O)[O-])s1`, for which the result was inactive.

For `COc1ccccc1C(=O)Nc1ccc2c(c1)C(=O)N(C)[C@@H]1CC[C@@H](CC(=O)NCc3ccc(Cl)c(Cl)c3)O[C@@H]1CO2`, the compound was classed as inactive.

On to `COc1ccccc1C(=O)Nc1ccc2c(c1)C(=O)N(C)[C@@H]1CC[C@H](CC(=O)NCc3ccc(Cl)c(Cl)c3)O[C@H]1CO2`, for which the result was inactive.

`COc1ccccc1CNC(=O)C[C@@H]1CC[C@@H]2[C@@H](COc3ccc(NC(=O)Nc4ccc(F)c(F)c4)cc3C(=O)N2C)O1`: the result was inactive.

With `COc1ccccc1C(=O)Nc1ccc2c(c1)C(=O)N(C)[C@@H]1CC[C@@H](CC(=O)NCc3ccc(Cl)c(Cl)c3)O[C@H]1CO2`, the compound was called inactive.

Regarding `COc1ccccc1CNC(=O)C[C@@H]1CC[C@@H]2[C@H](COc3ccc(NC(=O)Nc4ccc(F)c(F)c4)cc3C(=O)N2C)O1`, the compound was called inactive.

In the case of `COc1ccccc1C(=O)Nc1ccc2c(c1)C(=O)N(C)[C@@H]1CC[C@H](CC(=O)NCc3ccc(Cl)c(Cl)c3)O[C@@H]1CO2`, the outcome was inactive.

For `O=C(c1ccccc1F)N1C[C@H]2[C@@H](c3ccccc31)[C@@H](CO)N2Cc1ccc2c(c1)OCO2`, the outcome was inactive.

`CCOc1ccc(Cl)cc1S(=O)(=O)n1cnc2cc(C)c(C)cc21`: the call was inactive.

As to `Cc1ccc(-n2nnc(-c3nccs3)n2)cc1`, the result was inactive.

As for `CCOc1ccc(CSC2=NCCN2)cc1Cl`, the call was inactive.

As to `CCCNC(=O)C[C@@H]1CC[C@H]2[C@H](COc3ccc(NC(=O)Cc4cccs4)cc3C(=O)N2C)O1`, the call was inactive.

For the compound `CCc1cccc(CC)c1NC(=O)COC(=O)C1(c2ccc(Cl)cc2)CCCC1`, the outcome was inactive.

On to `COc1ccc(OC)c(S(=O)(=O)N2CCNCC2)c1`, for which the call was inactive.

For the compound `Cn1nc(CC(=O)N2CCN(c3ccccc3)CC2)c2ccccc2c1=O`, the compound was called inactive.

Regarding `COc1cccc(C(=O)N2C[C@@H]3[C@H](c4ccccc42)[C@H](CO)N3C(=O)c2ccc(F)cc2)c1`, the outcome was inactive.

As to `COc1cccc(C(=O)N2C[C@@H]3[C@H](c4ccccc42)[C@@H](CO)N3C(=O)c2ccc(F)cc2)c1`, the outcome was inactive.

For the compound `CC(C)NC(=S)N1CCn2c(nc3ccccc32)C1`, the call was inactive.

Turning to `CC(C)CC(=O)NCCCN1CCN(CCCNC(=O)CC(C)C)CC1`, the call was inactive.

Turning to `CCOC(=O)c1ccc(-n2ccnc2)c(NC(=O)c2cccc(Br)c2)c1`, the compound was classed as inactive.

For `Cn1cnc(S(=O)(=O)N2C[C@@H](O)COC[C@H]3O[C@@H](CC(=O)NC4CCCC4)CC[C@@H]32)c1`, the result was inactive.

`CCOC(=O)CN1C(=O)C(C)(C)Oc2ccc(C(=O)Nc3ccccc3)cc21`: the compound was called inactive.

For `CC(=O)N1[C@H](CNC(=O)C2CC2)[C@@H](c2ccc(-c3ccccc3)cc2)[C@@H]1CO`, the outcome was inactive.

Turning to `Cc1cc(C)c2nc(Nc3nc(CSc4nc5ccccc5[nH]4)cc(=O)[nH]3)nc(C)c2c1`, the call was inactive.

Regarding `O=C(C1CCN(Cc2ccc(F)cc2)CC1)N1CCN(C/C=C/c2ccccc2)CC1`, the result was inactive.

Take `CC(=O)N1CCc2cc(S(=O)(=O)NCCCN3CCN(Cc4ccccc4)CC3)ccc21`: the call was inactive.

Take `COc1ccc(-c2cc(NC(C)=O)c3ncc(-c4cc(OC)c(OC)c(OC)c4)n3c2)cn1`: the compound was classed as inactive.

With `N#C/C(=N\Nc1ccc(S(=O)(=O)N2CCCCC2)cc1)C(N)=S`, the outcome was inactive.

Consider `Cc1ccc(NC(=O)c2ccc(S(=O)(=O)N3CCOCC3)cc2)nc1`, for which the result was inactive.

Consider `COc1cc(S(=O)(=O)N2CCOCC2)ccc1NC(=O)CSc1n[nH]c(=O)[nH]c1=O`, for which the outcome was inactive.

Consider `C[C@H](CO)N1C[C@H](C)[C@H](CN(C)Cc2ccc(C(F)(F)F)cc2)Oc2ccc(N(C)C)cc2CC1=O`, for which the outcome was inactive.

Take `C[C@H](CO)N1C[C@H](C)[C@H](CN(C)Cc2ccc3c(c2)OCO3)Oc2ccc(N(C)C)cc2CC1=O`: the compound was classed as inactive.
